Compound activity deposited in PubChem by National Center for Advancing Translational Sciences (NCATS).
BRCT PPI green: inhibitors of human BRCA1 BRCT-phosphoprotein interaction (green fluorophore). P38398. BRCA1 BRCT-phosphopeptide binding, green fluorescence polarization. Potency, µM (doses to about 76.9 µM), inactives show at the top dose activity change, negative = inhibition, actives largely listed as inhibitors. 0.05% of 75,000 active. AID 875;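 further: potency means the concentration at half of the fitted maximal effect; plate controls were peptide without protein for full effect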
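Fluorescence polarization: His-tagged BRCT (~35 kDa BRCA1 C-terminus, 250 nM) bound to 100 nM fluorescein-labeled phosphorylated 10-aa BACH1 peptide, pH 7.3 phosphate buffer with DTT and Tween 20. Compounds incubated 12 min at room temperature; inhibition read as lowered polarization.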
15-hLO inh: inhibitors of human 15-lipoxygenase (ALOX15). purified 15hLO-1, xylenol orange hydroperoxide absorbance. Potency, µM (series often up to 57.1 µM), for the others: top-dose activity change, negative = inhibition, actives largely listed as inhibitors. 1.4% of 74,000 active; further: potency means the concentration at half of the fitted maximal effect; on the % scale 0 is the no-effect control and ±100 the full control effect; nearly all actives have a fitted effect of over 55% in size
Target sequence (P16050 whole entry, looked up): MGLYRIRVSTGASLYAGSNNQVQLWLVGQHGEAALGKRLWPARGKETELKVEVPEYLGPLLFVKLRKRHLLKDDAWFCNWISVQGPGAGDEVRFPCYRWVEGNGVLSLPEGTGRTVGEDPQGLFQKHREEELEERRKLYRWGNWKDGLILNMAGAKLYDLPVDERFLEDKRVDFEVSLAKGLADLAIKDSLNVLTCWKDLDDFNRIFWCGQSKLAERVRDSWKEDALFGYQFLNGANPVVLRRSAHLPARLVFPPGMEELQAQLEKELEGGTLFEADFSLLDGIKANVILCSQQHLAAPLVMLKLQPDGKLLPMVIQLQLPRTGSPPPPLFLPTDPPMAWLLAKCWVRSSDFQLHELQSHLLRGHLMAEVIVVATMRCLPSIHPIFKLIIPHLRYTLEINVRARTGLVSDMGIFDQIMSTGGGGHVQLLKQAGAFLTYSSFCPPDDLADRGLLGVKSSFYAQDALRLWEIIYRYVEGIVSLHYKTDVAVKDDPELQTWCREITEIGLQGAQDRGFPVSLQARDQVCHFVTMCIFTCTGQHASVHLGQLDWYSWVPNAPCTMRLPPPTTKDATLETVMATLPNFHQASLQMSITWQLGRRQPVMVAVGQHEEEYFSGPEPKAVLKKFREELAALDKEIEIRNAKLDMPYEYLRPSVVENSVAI
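Compounds were preincubated 15 min at room temperature with 40 nM purified human enzyme (25 mM Hepes pH 7.5, 0.01% Triton X-100); 50 uM arachidonic acid reacted 6 min. Fe-xylenol orange detection, 30 min, absorbance ratio 573/405 nm.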
DNA Pol III inh: blocks replication by bacterial DNA polymerase III holoenzyme. reconstituted DNA polymerase III holoenzyme replication, biochemical. Potency, µM (top dose mostly 57.1 µM), without a hit: at the highest dose activity change, negative = inhibition. 0.25% of 71,000 active. AID 603; further: potency means the concentration at half of the fitted maximal effect; on the % scale 0 is the no-effect control and ±100 the full control effect
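Reconstituted *E. coli* holoenzyme (0.35 nM Pol III, 1 nM beta, 154 nM SSB, 2 nM primase) was preincubated with compound for 15 min at RT. Synthesis on 1.4 nM ssM13Gori ran 35 min, then was stopped with PicoGreen/EDTA and read as dsDNA fluorescence.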
Tau filament bind: tau filament binding | P10636 | AID 596 | Potency, µM (series often up to 57.1 µM), inactives show top-dose activity change, negative = inhibition | 2% of 71,000 active | recombinant tau filaments, thioflavin S fluorescence, 15 h; filaments grown with octadecylsulfate alongside compound;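 further: potency means the concentration at half of the fitted maximal effect; on the % scale 0 is the no-effect control and ±100 the full control effect; actives lower thioflavin S fluorescence by blocking filaments or displacing dye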
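Assay mix: 1 uM His-tagged tau, 30 uM sodium octadecylsulfate, thioflavine S dye in HEPES/NaCl/DTT buffer. Compound is added prior to the inducer. Fluorescence after 15 h at 37 C.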
TsaE inh: displaces an ADP probe from E. coli YjeE (TsaE) | Potency, µM | purified YjeE enzyme, qHTS inhibition assay | 0.05% of 71,000 active | P0AF67
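Purified YjeE (10 uM) with BODIPY Texas Red-labeled ADP probe (2 uM); compounds pin-transferred, 15 min at room temperature. Binding inhibition read as decreased fluorescence polarization; ADP titration as control.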
BRCT inh red: inhibitors of human BRCA1 BRCT-phosphoprotein interaction (red fluorophore). P38398. BRCT-phosphopeptide binding, red fluorescence polarization. AID 892. 0.03% of 75,000 active. Potency, µM (top dose mostly 76.9 µM), for inactives: at the top dose activity change, negative = inhibition, usual class: inhibitors; further: on the % scale 0 is the no-effect control and ±100 the full control effect
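Fluorescence polarization: 100 nM His-tagged BRCA1 BRCT with 100 nM TAMRA-labelled phospho-BACH1 decapeptide, phosphate buffer pH 7.3 with 150 mM NaCl, DTT, 0.01% Tween 20; 12 min RT. Binding inhibition seen as FP decrease.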
* = called active by the depositor; [ ] = another dose, or the depositor's remark. Sampled rows, rich in hits. Any-hit rate of the full collection: about 3.1%. The call rests on the fitted dose curve; in most records, active means well fitted curve in the direction sought with a large enough effect; inconclusive means small, poorly fitted or top-dose-only effect, or another doubt; inactive means no such curve, though single readings can be large; an effect the other way counts as inactive or inconclusive.

What do the screens show for `CN(C)c1ncc2nc(-c3ccc(F)cc3)c(=O)n(Cc3cccs3)c2n1`?
BRCT PPI green: -1%; 15-hLO inh: -12%; DNA Pol III inh: -8%; Tau filament bind: -1%; TsaE inh: inactive; BRCT inh red: -1%

How did O=C(c1cc2nc(-c3ccco3)cc(C(F)(F)F)n2n1)N1CCN(c2ccc(F)cc2)CC1 do in these assays?
BRCT PPI green: 4%; 15-hLO inh: inconclusive; DNA Pol III inh: -5%; Tau filament bind: 13µM*; TsaE inh: inactive; BRCT inh red: 0%

What do the screens show for `O=C(COc1ccccc1)Nn1cnc2ccccc21`?
BRCT PPI green: -2%; 15-hLO inh: 13µM*; DNA Pol III inh: 0%; Tau filament bind: -3%; TsaE inh: inactive; BRCT inh red: 0%

Results for CC(=O)OCC1OC(c2ccc3c(c2)OCO3)C=CC1OC(C)=O (stereo not drawn) ?
BRCT PPI green: 2%[15.4 µM]; 15-hLO inh: 6%[11.4 µM]; BRCT inh red: 1%[15.4 µM]

Results for COc1cc(-c2cc(OC)c3c(C)oc(C)c3c(=O)c2)ccc1O ?
BRCT PPI green: -2%; 15-hLO inh: 25µM*; DNA Pol III inh: -1%; Tau filament bind: -28%; TsaE inh: inactive; BRCT inh red: 1%

Results for N#Cc1cccc(-c2nccc(-n3ccnc3)n2)c1 ?
BRCT PPI green: -2%; 15-hLO inh: 10µM*; DNA Pol III inh: 3%; Tau filament bind: 0%; TsaE inh: inactive; BRCT inh red: -3%

Results for CN1CCc2c(sc3c2c(=O)n(-c2ccccc2)c2nnc(SCc4ccccc4F)n32)C1 ?
BRCT PPI green: -2%; 15-hLO inh: inconclusive; DNA Pol III inh: -1%; Tau filament bind: 13µM*; TsaE inh: inactive; BRCT inh red: -5%

Results for CCOc1ccccc1N1Cc2cc(C)c(C)cc2C1 ?
BRCT PPI green: 0%; 15-hLO inh: -25%; DNA Pol III inh: -2%; Tau filament bind: 7.9µM*; TsaE inh: inactive; BRCT inh red: 0%

How did COc1ccccc1CN1CC[C@@]2(CCCN(C(=O)c3cnccn3)C2)C1 do in these assays?
BRCT PPI green: -3%; 15-hLO inh: -6%; DNA Pol III inh: 0%; Tau filament bind: 6%; TsaE inh: inactive; BRCT inh red: 0%

How did Cc1ccc(C2C3=C(CC(C)(C)CC3=O)Nc3[nH]c(=S)[nH]c(=O)c32)cc1 (stereo not drawn) do in these assays?
BRCT PPI green: -3%; 15-hLO inh: 20µM*; DNA Pol III inh: 6%; Tau filament bind: 8%; TsaE inh: inactive; BRCT inh red: 0%

How did O=C1CC(=O)N(Cc2ccco2)C(=O)N1 do in these assays?
BRCT PPI green: 17%; 15-hLO inh: -17%; DNA Pol III inh: 16µM*; Tau filament bind: 13%; TsaE inh: inactive; BRCT inh red: 0%

What do the screens show for `O=C1OC(c2ccc(O)c(-c3ccccc3)c2)(c2ccc(O)c(-c3ccccc3)c2)c2c(Cl)c(Cl)c(Cl)c(Cl)c21`?
BRCT PPI green: -2%[15.4 µM]; 15-hLO inh: 10%[11.4 µM]; DNA Pol III inh: -12%[11.4 µM]; Tau filament bind: 2%[11.4 µM]; TsaE inh: inactive; BRCT inh red: 1%[15.4 µM]

Results for CC(C)CNC1=CC(=O)CC(c2ccco2)C1 (stereo not drawn) ?
BRCT PPI green: 0%; 15-hLO inh: 10µM*; DNA Pol III inh: -8%; Tau filament bind: -23%; TsaE inh: inactive; BRCT inh red: 2%

Results for O=C1OC2(c3cc(Br)c(O)c(Br)c3Oc3c2cc(Br)c(O)c3Br)c2c(Cl)c(Cl)c(Cl)c(Cl)c21 ?
BRCT PPI green: inconclusive; 15-hLO inh: -25%; DNA Pol III inh: 78%; Tau filament bind: 0.13µM*; TsaE inh: 40µM*; BRCT inh red: 2.5µM*

How did CC[C@@H]1[C@H]2CCCCN3[C@@H]2[C@@H](C[C@H]3[C@@H]2C[C@H](C)C(=O)O2)[C@@H]2[C@H]1OC(=O)[C@H]2C do in these assays?
DNA Pol III inh: -9%; Tau filament bind: -22%; TsaE inh: inactive

How did Cc1ccc2nc(N/N=C\c3cccc(C)n3)cc(C)c2c1 do in these assays?
BRCT PPI green: 3%[15.4 µM]; 15-hLO inh: 41%[11.4 µM]; DNA Pol III inh: -14%[11.4 µM]; Tau filament bind: -27%[11.4 µM]; TsaE inh: inactive; BRCT inh red: 0%[15.4 µM]

Results for O=C(Nc1ccccc1NC(=O)c1ccco1)c1ccco1 ?
BRCT PPI green: 0%; 15-hLO inh: -4%; DNA Pol III inh: 1%; Tau filament bind: 2%; TsaE inh: inactive; BRCT inh red: 1%

How did Cc1cc(-c2csc(NC(=O)c3ccc(=O)n(C)n3)n2)c(C)n1CC1CCCO1 (stereo not drawn) do in these assays?
BRCT PPI green: -1%; 15-hLO inh: inconclusive; DNA Pol III inh: -6%; Tau filament bind: 7.9µM*; TsaE inh: inactive; BRCT inh red: 1%

How did CN1C=CC=C/C1=C(\C#N)c1nc2ccccc2[nH]1 do in these assays?
BRCT PPI green: 0%; 15-hLO inh: -8%; DNA Pol III inh: -9%; Tau filament bind: 32µM*; TsaE inh: inactive; BRCT inh red: 0%

What do the screens show for `CC(=O)[C@@]1(N=Nc2ccc(S(N)(=O)=O)cc2)CCOC1=O`?
BRCT PPI green: 0%[15.4 µM]; 15-hLO inh: -5%[11.4 µM]; DNA Pol III inh: -12%[11.4 µM]; Tau filament bind: 9%[11.4 µM]; TsaE inh: inactive; BRCT inh red: 0%[15.4 µM]

What do the screens show for `N#Cc1c(N)nc(SCc2ccccc2)c(C#N)c1-c1ccco1`?
BRCT PPI green: 2%; 15-hLO inh: inconclusive; DNA Pol III inh: 1%; Tau filament bind: -11%; TsaE inh: inactive; BRCT inh red: 1%

What do the screens show for `OB(O)c1ccc(B(O)O)cc1`?
BRCT PPI green: -3%; 15-hLO inh: 7%; BRCT inh red: 0%

What do the screens show for `O=C1C(Cl)=C(N2CCCCC2)C(=O)N1c1ccccc1Cl`?
BRCT PPI green: -4%; 15-hLO inh: inconclusive; DNA Pol III inh: 0%; Tau filament bind: 4%; TsaE inh: inactive; BRCT inh red: -1%

What do the screens show for `CCCC1(C(=O)OC)C=C2C(=C(C(C)C)C(=O)C2C)CN1` (stereo not drawn)?
BRCT PPI green: -1%; DNA Pol III inh: 6%; Tau filament bind: 54%; TsaE inh: inactive; BRCT inh red: 1%

How did O=C(O)C(S)[C@@H](S)C(=O)O (stereo partly drawn) do in these assays?
BRCT PPI green: -1%[3.08 µM]; 15-hLO inh: 7.9µM*; BRCT inh red: -7%

What do the screens show for `CCSc1ccc2c(c1)N(CCCN1CCN(C)CC1)c1ccccc1S2`?
BRCT PPI green: -3%[34.4 µM]; 15-hLO inh: 3%[25.6 µM]; DNA Pol III inh: -3%[25.6 µM]; Tau filament bind: 4µM*; TsaE inh: inactive; BRCT inh red: -2%[34.4 µM]
